Only some compounds are listed: those with a hit (about 2.2% of all), similar ones and a draw of the others.
CCT chaperon mod: High-Throughput Screening for Modulators of Cytosolic Chaperonin Activity | purified chaperonin ATPase assay, HTRF ADP detection, 30 min | activity change, % (no concentration beside the values), hits read low | 360,000 tested, 0.3% active; in the data active = activity change below about -30%; note: % is set by controls: 0 for no effect and ±100 for the full control effect
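Nucleotide hydrolysis assay: TRiC at 20–40 nM final (set by batch activity) with 10 uM ATP, 30 min at 37 °C, in presence of 76 uM compound. Detection by competitive ADP HTRF, 30 min ambient.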
Mm-Cpn inhibitor: Inhibitors of TCP-1 ring complex (TRiC) of Methanococcus maripaludis (MmCpn): qHTS; purified Mm-Cpn ATPase, ADP Transcreener TR-FRET; Potency, µM (highest dose often 76.9 µM), inactives show top-dose activity, negative = inhibition, usual class: inhibitors; 330,000 tested, 0.031% active; note: potency is the fitted concentration of half-maximal effect; % is set by controls: 0 for no effect and ±100 for the full control effect; nearly all actives have a fitted effect of over 80% in size
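Eu-cryptate anti-ADP/ADP-d2 competition gives a ratio inversely related to ADP. Enzyme at 25 nM was pre-exposed to compound for 10 min, then given 10 uM ATP for 30 min, 37°C throughout.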
GLP1R cytotox: qHTS of GLP-1 Receptor Inverse Agonists: Cytotox Screen | 410,000 tested, 0.13% active | HEK293 cAMP-luciferase reporter cells, luminescence, 24 h | Potency, µM (top dose mostly 38.3 µM), inactives show at the highest dose activity change, negative = inhibition, usual class: inhibitors | AID 624418, 2012;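 note: loss of luciferase light is scored as toxicity; potency is the fitted concentration of half-maximal effect; % is set by controls: 0 for no effect and ±100 for the full control effect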
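Quantitative HTS format, 1536 wells, 200 cells/uL seeded. Compounds: 23 nL, 24 h, 37 °C. Detection: luciferase reagent, luminescence at 12 min RT; decreased signal taken as cytotoxic.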
GLP-1R inv ag: qHTS of GLP-1 Receptor Inverse Agonists (Inhibition Mode) | HEK293 GLP-1R CRE-luciferase, luminescence, 24 h; GLP-1R form is constitutively active | AID 624417, 2012 | 410,000 tested, 1.6% active | Potency, µM (titrated, usually from 38.3 µM), without a hit: at the highest dose activity change, negative = inhibition, actives largely listed as inhibitors; note: potency is the fitted concentration of half-maximal effect; % is set by controls: 0 for no effect and ±100 for the full control effect; nearly all actives have a fitted effect of over 55% in size
Target sequence (P43220 whole entry, looked up): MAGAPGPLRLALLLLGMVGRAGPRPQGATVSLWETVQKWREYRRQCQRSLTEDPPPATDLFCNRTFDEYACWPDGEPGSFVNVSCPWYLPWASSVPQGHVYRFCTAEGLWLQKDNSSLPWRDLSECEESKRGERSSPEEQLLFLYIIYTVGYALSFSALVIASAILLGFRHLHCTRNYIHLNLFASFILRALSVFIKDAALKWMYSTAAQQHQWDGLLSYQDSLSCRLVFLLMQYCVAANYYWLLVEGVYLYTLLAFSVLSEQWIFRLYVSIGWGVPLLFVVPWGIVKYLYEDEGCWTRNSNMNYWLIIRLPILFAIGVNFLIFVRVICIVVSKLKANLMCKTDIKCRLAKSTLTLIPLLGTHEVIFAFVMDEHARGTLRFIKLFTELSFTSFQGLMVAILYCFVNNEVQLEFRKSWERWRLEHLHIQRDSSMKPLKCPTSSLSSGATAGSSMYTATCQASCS
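HEK293 cells stably co-expressing constitutively active GLP-1R and a cAMP-responsive luciferase reporter were seeded in DMEM with 10% Nu serum, given compounds after 12 h, and incubated 24 h at 37 deg C. Luminescence was then read.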
GLP-1R agonist: qHTS of GLP-1 Receptor Agonists | Glucagon-like peptide 1 receptor (Homo sapiens), P43220 | HEK293 GLP-1R CRE-luciferase, luminescence, 4-6 h; cells express a hypersensitive GLP-1R form | Potency, µM (top dose mostly 45.6 µM), inactives show at the top dose activation, hits mostly activators | 380,000 tested, 0.007% active; note: potency is the fitted concentration of half-maximal effect; % of control where 0% means no effect
uPA generation: qHTS for Inhibitors of Cell Surface uPA Generation; cell surface uPA generation assay, qHTS; Potency, µM (doses to about 38.3 µM), without a hit: top-dose activity change, negative = inhibition, actives largely listed as inhibitors; 330,000 tested, 0.31% active; AID 540303, 2011; active = well fitted inhibition curve with a large enough effect; inconclusive = small, poorly fitted or top-dose-only effect; inactive = no such curve, though single readings can be large or run the other way; tested in mouse RAW 264.7 cells; note: potency is the fitted concentration of half-maximal effect; % is set by controls: 0 for no effect and ±100 for the full control effect; nearly all actives have a fitted effect of over 55% in size
The depositor's hits bear a star. Unless noted, calls come from the whole dose curve; as a rule, active = well fitted curve in the direction sought with a large enough effect; inconclusive = small, poorly fitted or top-dose-only effect, or another doubt; inactive = no such curve, though single readings can be large; an effect the other way counts as inactive or inconclusive.

`CCCOc1ccccc1C(=O)N1CCCCC1CCN1CCCCC1` (stereo not drawn) gave GLP1R cytotox -10.4% and GLP-1R inv ag 4.0%.
COc1ccc(C(C(=O)NC(C)(C)C)n2c(=O)c(-c3cc4ccccc4[nH]3)nc3ccccc32)cc1 (stereo not drawn) was read as GLP1R cytotox inactive and GLP-1R inv ag 10µM*.
For CN(CC(=O)Nc1cccc(F)c1)C(=O)c1ccc2c(c1)CC(c1ccccc1)OC2=O (stereo not drawn) the results were CCT chaperon mod -2.7, Mm-Cpn inhibitor -1.7%, GLP1R cytotox inconclusive, GLP-1R inv ag inconclusive, GLP-1R agonist -33.7% and uPA generation 3.98µM*.
Screening O=C(NC(c1ccc(F)cc1)c1ccc2ccccc2n1)C1CCN(CCOc2ccc(Cl)cc2Cl)CC1 (stereo not drawn) returned CCT chaperon mod 2.1, GLP1R cytotox 11.2µM*, GLP-1R inv ag inconclusive and GLP-1R agonist -5.9%.
COc1cc(C(=O)Nc2cccc(C)c2C)ccc1OCC(=O)N1CCOCC1 was read as CCT chaperon mod -33.6*, Mm-Cpn inhibitor 3.0%, GLP1R cytotox -7.5%, GLP-1R inv ag 1.0%, GLP-1R agonist 0.7% and uPA generation -7.0%.
Cc1ccc(NC(=O)N2CCC(CN3CCCC3)CC2)c(C)c1 was read as GLP1R cytotox -0.3% and GLP-1R inv ag 6.0%.
For O=C(NCC(O)c1ccc([N+](=O)[O-])cc1)C(c1ccccc1)c1ccccc1 (stereo not drawn) the results were CCT chaperon mod -3.1, Mm-Cpn inhibitor -13.0%, GLP1R cytotox -6.7%, GLP-1R inv ag inconclusive, GLP-1R agonist 15.1% and uPA generation 0.5%.
For Cc1ccc(NC(=S)NC(=O)C2CC2)cc1Cl the results were CCT chaperon mod -0.9, Mm-Cpn inhibitor 1.3%, GLP1R cytotox inconclusive, GLP-1R inv ag 10µM*, GLP-1R agonist -5.6% and uPA generation -1.8%.
`CO[C@@H]1[C@@H]([C@H](C)[C@@H]2O[C@@]3(CC[C@@](C)([C@H]4CC[C@@](C)([C@H]5O[C@H]([C@H]6O[C@](C)(O)[C@H](C)C[C@@H]6C)C[C@H]5O[C@H]5C[C@@H](OC)[C@H](OC)[C@@H](C)O5)O4)O3)C[C@@H](O)[C@@H]2C)O[C@@](O)(CC(=O)O)[C@H](C)[C@H]1OC` gave GLP-1R agonist -4.4%.
`CCN(CC)CCC#CC(O)(c1ccccc1)c1ccccc1` gave CCT chaperon mod -1.6, Mm-Cpn inhibitor 0.5%, GLP1R cytotox -12.4%, GLP-1R inv ag inconclusive, GLP-1R agonist -2.0% and uPA generation 4.2%.
Screening CCCC[C@@H]1CNC(=S)N1CCc1cccc2ccccc12 returned CCT chaperon mod -0.9, GLP1R cytotox -0.5%, GLP-1R inv ag 3.55µM*, GLP-1R agonist 20.1% and uPA generation 3.3%.
Screening CCN(CC)CCOC(=O)c1ccc(N)cc1Cl returned GLP-1R agonist -3.8%.
Screening COCCCNCCCOc1ccc(Cl)cc1C(C)(C)C returned CCT chaperon mod -4.3, Mm-Cpn inhibitor 0.8%, GLP1R cytotox inconclusive, GLP-1R inv ag 5.62µM*, GLP-1R agonist -2.7% and uPA generation 2.6%.
For COc1ccccc1NC(=O)CSC1=Nc2ccccc2C2=NC(CCC(=O)NCc3ccco3)C(=O)N12 (stereo not drawn) the results were GLP1R cytotox -10.5% and GLP-1R inv ag -11.3%.
Screening Cc1ccc(NC(=O)Cn2cc(C(=O)C3CCCCC3)c3ccccc32)cc1 returned GLP1R cytotox 4.4% and GLP-1R inv ag -2.7%.
`CCOC(=O)C1CCC(CN(Cc2c(Cl)cccc2Cl)S(=O)(=O)c2ccc(F)c(C)c2)CC1` (stereo not drawn) gave GLP1R cytotox 11.4% and GLP-1R inv ag 7.2%.
CC1=CC(C)(C)Nc2ccc(Cc3ccc4c(c3)C(C)=CC(C)(C)N4)cc21 was read as CCT chaperon mod -0.5, Mm-Cpn inhibitor 1.8%, GLP1R cytotox -15.4%, GLP-1R inv ag 2.82µM*, GLP-1R agonist -0.6% and uPA generation inconclusive.
For Cc1cc(C)c(OCCCNCc2ccccc2)c(Br)c1 the results were CCT chaperon mod 1.9, Mm-Cpn inhibitor -1.1%, GLP1R cytotox inconclusive, GLP-1R inv ag inconclusive, GLP-1R agonist -2.5% and uPA generation -19.1%.
`CCN1/C(=C/c2cccc[n+]2C)Sc2ccc(OC)cc21` gave CCT chaperon mod 0.7, Mm-Cpn inhibitor -2.0%, GLP1R cytotox -29.5%, GLP-1R inv ag inconclusive, GLP-1R agonist 2.3% and uPA generation inconclusive.
`CCc1cnc2c(c1SC(C(C)=O)C(=O)N(C)C)c(=O)n(C)c(=O)n2C` (stereo not drawn) gave GLP1R cytotox 8.2% and GLP-1R inv ag 10.2%.
For C(=N\N1CCN(C2c3ccccc3-c3ccccc32)CC1)/c1cccnc1 the results were CCT chaperon mod 1.1, Mm-Cpn inhibitor -0.7%, GLP1R cytotox -20.7%, GLP-1R inv ag 11.2µM*, GLP-1R agonist 4.1% and uPA generation 3.0%.
`CCOc1ccccc1N=C1SC(CC(=O)Nc2ccc(OC)cc2OC)C(=O)N1CCC1=CCCCC1` (stereo not drawn) gave CCT chaperon mod -1.1, Mm-Cpn inhibitor -4.8%, GLP1R cytotox 2.3%, GLP-1R inv ag 2.82µM*, GLP-1R agonist 0.1% and uPA generation -8.3%.
Screening Cc1ccc(CNC(=O)C(=O)NCC(c2ccc3c(c2)OCO3)N2CCOCC2)cc1 (stereo not drawn) returned GLP1R cytotox 2.1% and GLP-1R inv ag 2.6%.
O=C(Nc1cccc(C(F)(F)F)c1)c1cccnc1NCCO was read as CCT chaperon mod -5.1, Mm-Cpn inhibitor -0.9%, GLP1R cytotox 5.3%, GLP-1R inv ag 22.5%, GLP-1R agonist -3.7% and uPA generation 1.6%.
For COc1cccc(CNC(=O)c2cccnc2Sc2ccccc2)c1 the results were CCT chaperon mod 0.7, Mm-Cpn inhibitor -1.9%, GLP1R cytotox -8.2%, GLP-1R inv ag 134.9%, GLP-1R agonist inconclusive and uPA generation -0.6%.
Screening CCN(CC)c1ccc(NC(=O)C2CC3CCC2C3)cc1 (stereo not drawn) returned CCT chaperon mod -1.3, Mm-Cpn inhibitor 1.5%, GLP1R cytotox -14.9%, GLP-1R inv ag 7.94µM*, GLP-1R agonist 0.2% and uPA generation -4.4%.
CCCN(CC(=O)Nc1ccccc1C)C(=O)CCCOc1ccc(Br)cc1 was read as CCT chaperon mod -1.6, Mm-Cpn inhibitor -2.5%, GLP1R cytotox 2.4%, GLP-1R inv ag 8.91µM*, GLP-1R agonist 1.1% and uPA generation 3.3%.
NNC(=O)CSc1cccc2cccnc12 was read as CCT chaperon mod 0.1, Mm-Cpn inhibitor 1.3%, GLP1R cytotox 4.3%, GLP-1R inv ag 26.4%, GLP-1R agonist 16.0% and uPA generation -3.6%.

Bioassay records from PubChem BioAssay.
